The panel holds about 83,000 compounds, 20% with a hit somewhere; the sample as a whole holds those more often.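 Activity criterion: percent growth below 10, measured after cells in 96-well plates were exposed to a single compound concentration for 48 hours.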 Unmarked numbers belong to inactive results. Active and inactive are the calls of the source.
How the values were obtained:
Assay in all cases: NCI-60 one-dose screen, 48 h (100 = growth as untreated, 0 = no growth, -100 = all killed)
Conditions in all cases: 10 µM unless noted
[1] = test system: NCI-H23 lung
[2] = test system: NCI-H226 lung
[3] = test system: NCI-H322M lung
[4] = test system: HOP-62 NSCLC
[5] = test system: NCI-H460 lung
[6] = test system: HOP-92 NSCLC
[7] = test system: NCI-H522 lung
[8] = test system: A549/ATCC NSCLC
[9] = test system: 786-0 renal
[10] = test system: COLO 205 colon

CNC(=O)c1cc(-c2ccc(NC(=S)Nc3cccc(C(F)(F)F)c3)cc2)nc2cccnc12
growth [1]: 92.4%
growth [2]: 95.8%
growth [3]: 96.1%
growth [4]: 102%
growth [5]: 99.4%
growth [6]: 85%
growth [7]: 89.7%
growth [8]: 96.9%
growth [9]: 96.7%
growth [10]: 104%

CN(C)CC(=O)Nc1nc(-c2cccc(NS(=O)(=O)c3cccc4c(N(C)C)cccc34)c2)cs1
growth [1]: 75.6%
growth [2]: 74.1%
growth [3]: 96.2%
growth [4]: 103%
growth [5]: 92.4%
growth [6]: 60.8%
growth [7]: 76.7%
growth [8]: 80.1%
growth [9]: 90.5%
growth [10]: 104%

Cc1csc(/N=C(N)/N=C(\N)c2cccc(Br)c2)n1
growth [1]: 89.1%
growth [2]: 88.9%
growth [3]: 95.6%
growth [4]: 85.3%
growth [5]: 98.1%
growth [6]: 69.9%
growth [7]: 80%
growth [8]: 101%
growth [9]: 97.3%
growth [10]: 95.3%

C#Cc1nc(C(=O)NCCCCCCC(=O)NO)cs1
growth [1]: -74.6% (active)
growth [2]: 39.1%
growth [3]: 29.4%
growth [4]: 16.9%
growth [5]: 16%
growth [6]: -74.6% (active)
growth [7]: -58.5% (active)
growth [8]: 10.2%
growth [9]: -83.4% (active)
growth [10]: -61.7% (active)

Brc1cccc(-c2cc(-c3cnc4c(c3)OCCO4)n[nH]2)c1
growth [1]: 52.4%
growth [2]: 65.6%
growth [3]: 45.2%
growth [4]: 65%
growth [5]: 17.4%
growth [6]: 101%
growth [7]: 19.6%
growth [8]: 36.8%
growth [9]: 79%
growth [10]: 34.9%

O=C1[C@H]2Cc3c([nH]c4ccccc34)[C@H](c3ccc(Br)cc3)N2C(=O)CN1C1CCN(CC2CCCCC2)CC1
growth [1]: 83.5%
growth [2]: 92.5%
growth [3]: 92.8%
growth [4]: 82.2%
growth [5]: 54.1%
growth [6]: 77.2%
growth [7]: 83.6%
growth [8]: 79.4%
growth [9]: 83.4%
growth [10]: 81.3%

CN(C)CCNc1ccc2ncc(C#Cc3cncc(C(=O)Nc4ccc(CN5CCN(C)CC5)c(C(F)(F)F)c4)c3)n2n1
growth [1]: -62.4% (active)
growth [2]: 33.4%
growth [3]: 6.14% (active)
growth [4]: -37.2% (active)
growth [5]: 9.62% (active)
growth [6]: -4.93% (active)
growth [7]: -61.8% (active)
growth [8]: 29.1%
growth [9]: 4.34% (active)
growth [10]: -32.3% (active)

CC[C@]12C=CCN3CC[C@]4(C(=C(C(=O)OC)C1)Nc1cc5c(cc14)[C@@H]1[C@H](O5)[C@@H](O)[C@@]4(CC)CC(C(=O)OC)=C5Nc6cc(O)ccc6[C@@]56CCN1C46)C32 (stereo not given in full)
growth [1]: -40.9% (active)
growth [2]: -1.32% (active)
growth [3]: 0.163% (active)
growth [4]: 16.6%
growth [5]: 10.3%
growth [6]: 35.5%
growth [7]: -22.8% (active)
growth [8]: 20.2%
growth [9]: 6.94% (active)
growth [10]: -48% (active)

Cc1cc(=O)oc2cc(OCCCOc3ccc(/C=C/C(=O)Nc4ccc(Br)cc4)cc3)ccc12
growth [1]: 67.8%
growth [2]: 77.4%
growth [3]: 94.9%
growth [4]: 85.2%
growth [5]: 9.24% (active)
growth [6]: 53.5%
growth [7]: 80%
growth [8]: 92.2%
growth [9]: 61.7%
growth [10]: 97.7%

COc1cc(C(=O)c2cc(C(C)=O)c3cccc(C)n23)cc(OC)c1OC
growth [1]: 59.7%
growth [2]: 51.6%
growth [3]: 69.2%
growth [4]: 36.7%
growth [5]: 16.1%
growth [6]: 33.5%
growth [7]: 19.3%
growth [8]: 50.2%
growth [9]: 47.1%
growth [10]: 11%

CCNCCOc1ccc(/C(=C(/CC)c2ccc(Cl)cc2)c2ccc(OCCCN(C)C)cc2)cc1
growth [1]: -87.3% (active)
growth [2]: -66.4% (active)
growth [3]: -95.4% (active)
growth [4]: -80.1% (active)
growth [5]: -74.2% (active)
growth [6]: -74.6% (active)
growth [7]: -76.7% (active)
growth [8]: -60.9% (active)
growth [9]: -86% (active)
growth [10]: -82.3% (active)

CC(C)=CCC[C@](C)(O)[C@H]1CC[C@]2(C)[C@@H]1CC[C@@H]1[C@@]3(C)CC[C@H](N)C(C)(C)[C@@H]3CC[C@]12C
growth [1]: 76.5%
growth [2]: 93.1%
growth [3]: 111%
growth [4]: 97.9%
growth [5]: 27.4%
growth [6]: 76.3%
growth [7]: 96.8%
growth [8]: 67.3%
growth [9]: 61.9%
growth [10]: -31.4% (active)

O=C(CSc1nnc(-c2cccs2)n1-c1ccccc1)Nc1ccccc1
growth [1]: 86%
growth [2]: 64.4%
growth [3]: 84%
growth [4]: 46.7%
growth [5]: 81.8%
growth [6]: 53.3%
growth [7]: 57.7%
growth [8]: 87.7%
growth [9]: 85.1%
growth [10]: 104%

COc1ccccc1Cn1cc(C#N)c(N)c1C(=O)c1ccc(Br)cc1
growth [1]: 91.8%
growth [2]: 89.5%
growth [3]: 94.6%
growth [4]: 104%
growth [5]: 96.4%
growth [6]: 100%
growth [7]: 89.5%
growth [8]: 101%
growth [9]: 102%
growth [10]: 113%

CN1CCN(c2ccc(Nc3nc(NCCNS(=O)(=O)c4ccccc4)c4sccc4n3)cc2)CC1
growth [1]: 97.5%
growth [2]: 94.2%
growth [3]: 94.9%
growth [4]: 98.7%
growth [5]: 104%
growth [6]: 57.3%
growth [7]: 95%
growth [8]: 104%
growth [9]: 99.2%
growth [10]: 110%

CCC1=Cc2c(OC)cccc2OC12C=Cc1c(OC)cccc1O2 (stereo not given)
growth [1]: 39.7%
growth [2]: 58.3%
growth [3]: 43.9%
growth [4]: 43.2%
growth [5]: 7.72% (active)
growth [6]: 44%
growth [7]: 14.4%
growth [8]: 25.3%
growth [9]: 50.1%
growth [10]: 17.2%

O=C(CSc1nnc(-c2ccc(Cl)cc2)n1-c1ccccc1)Nc1ccc(Cl)cc1
growth [1]: 29.1%
growth [2]: 16%
growth [3]: 41.2%
growth [4]: 82.8%
growth [5]: 19.4%
growth [6]: -5.1% (active)
growth [7]: 39.5%
growth [8]: 21.5%
growth [9]: -50.2% (active)
growth [10]: 90.2%

CN1CCN(CC#CCn2c3c(c4ccccc42)C[C@]2(C)[C@H]4CC=C5[C@@H]6CC(C)(C)CC[C@]6(C(=O)N6CCOCC6)CC[C@@]5(C)[C@]4(C)CC[C@H]2C3(C)C)CC1
growth [1]: 74%
growth [2]: 85.7%
growth [3]: 94.9%
growth [4]: 91.7%
growth [5]: 17.6%
growth [6]: 22.5%
growth [7]: 97%
growth [8]: 41.9%
growth [9]: 76.3%
growth [10]: 87.3%

CCOC(=O)Nc1ccc2c(ccn2C(=O)c2cccc(F)c2)c1
growth [1]: 41.4%
growth [2]: 53.5%
growth [3]: 61.8%
growth [4]: 35.2%
growth [5]: 14.8%
growth [6]: 76%
growth [7]: 0.367% (active)
growth [8]: 47.6%
growth [9]: 57.5%
growth [10]: -3.54% (active)

CN1CCN(c2ccc(Nc3nc(NCCNS(=O)(=O)c4ccc5ccccc5c4)c4sccc4n3)cc2)CC1
growth [1]: 84.3%
growth [2]: 98.4%
growth [3]: 83.7%
growth [4]: 97.5%
growth [5]: 74.3%
growth [6]: 47.8%
growth [7]: 87.4%
growth [8]: 84.3%
growth [9]: 56.3%
growth [10]: 13.3%

CCOC(=O)c1c(N)c(C#N)cn1Cc1ccc(Cl)cc1Cl
growth [1]: 84.4%
growth [2]: 85.1%
growth [3]: 87.4%
growth [4]: 68.7%
growth [5]: 81.2%
growth [6]: 73.1%
growth [7]: 67.2%
growth [8]: 76.2%
growth [9]: 76.4%
growth [10]: 106%

COc1ccc(/C=N/NC(=O)CSc2nc(-c3cnccn3)cc(-c3cccs3)c2C#N)cc1
growth [1]: 72.8%
growth [2]: 75.1%
growth [3]: 84.4%
growth [4]: 53.4%
growth [5]: 37.4%
growth [6]: 63.1%
growth [7]: 81.1%
growth [8]: 50.5%
growth [9]: 22.6%
growth [10]: 68.1%

CCOC(=O)c1cccnc1Nc1ccc(NC(=O)Nc2ccc(Cl)c(C(F)(F)F)c2)cc1
growth [1]: 10.1%
growth [2]: 52.4%
growth [3]: 68.9%
growth [4]: 54.1%
growth [5]: 17.2%
growth [6]: -8.46% (active)
growth [7]: 21%
growth [8]: 42.8%
growth [9]: 68%
growth [10]: 31.7%

C/C(=N\NC(=O)/C=C/CC(=O)O)c1nnn(-c2ccc([N+](=O)[O-])cc2)c1C
growth [1]: 97.8%
growth [2]: 96.9%
growth [3]: 99.1%
growth [4]: 104%
growth [5]: 111%
growth [6]: 74.3%
growth [7]: 98.6%
growth [8]: 102%
growth [9]: 101%
growth [10]: 108%

Source: PubChem BioAssay (NCI)
